PubChem BioAssay (Tox21)
“And” between values parts separate entries of the source, which are not always exact repeats. Identical values can stand only once. Inconclusive results are not listed. Some compounds were tested as several samples or in several runs, with calls that do not always agree. The source made the active and inactive calls. Unless noted, the call rests on the fitted dose curve; in most records, active means well fitted curve in the direction sought with a large enough effect in the repeat runs; inconclusive means weak or mixed curves; inactive means no such curve, though single readings can be large; an effect the other way counts as inactive or inconclusive.

Experiments:
[1] = qHTS assay to identify small molecule antagonists of the glucocorticoid receptor (GR) signaling pathway - cell viability counter screen (AID 720693); further: nearly all actives have a fitted effect of over 55% in size; further: potency means the concentration at half of the fitted maximal effect
[2] = qHTS assay for identifying genotoxic compounds that show differential cytotoxicity against isogenic chicken DT40 cell lines with known DNA damage response pathways - wild type cell line (AID 743012); further: nearly all actives have a fitted effect of over 60% in size; further: potency means the concentration at half of the fitted maximal effect
Summary of the method: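 Using parental DT40 (300 cells/well), compounds delivered in DMSO incubate 40 h at 37 C/5% CO2. CellTiter-Glo reagent then stands 30 min at room temperature, and luminescence gives cell viability.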

[3] = qHTS assay for identifying genotoxic compounds that show differential cytotoxicity against isogenic chicken DT40 cell lines with known DNA damage response pathways - Rev3 mutant cell line (AID 743014); further: nearly all actives have a fitted effect of over 55% in size; further: potency means the concentration at half of the fitted maximal effect
[4] = qHTS assay for identifying genotoxic compounds that show differential cytotoxicity against isogenic chicken DT40 cell lines with known DNA damage response pathways - Rad54/Ku70 mutant cell line (AID 743015); further: nearly all actives have a fitted effect of over 60% in size; further: potency means the concentration at half of the fitted maximal effect
[5] = qHTS assay to identify small molecule antagonists of the androgen receptor (AR) signaling pathway - cell viability counter screen (AID 743033; further: nearly all actives have a fitted effect of over 45% in size)
[6] = biological target: Androgen receptor (Homo sapiens) (UniProt P10275); test: qHTS assay to identify small molecule antagonists of the androgen receptor (AR) signaling pathway (AID 743035; active means well fitted inhibition curve with a large enough effect in the signal ratio in the repeat runs, not every such curve was filed as active; the % refers to the signal ratio)
Androgen receptor (Homo sapiens), sequence (P10275 whole entry, looked up): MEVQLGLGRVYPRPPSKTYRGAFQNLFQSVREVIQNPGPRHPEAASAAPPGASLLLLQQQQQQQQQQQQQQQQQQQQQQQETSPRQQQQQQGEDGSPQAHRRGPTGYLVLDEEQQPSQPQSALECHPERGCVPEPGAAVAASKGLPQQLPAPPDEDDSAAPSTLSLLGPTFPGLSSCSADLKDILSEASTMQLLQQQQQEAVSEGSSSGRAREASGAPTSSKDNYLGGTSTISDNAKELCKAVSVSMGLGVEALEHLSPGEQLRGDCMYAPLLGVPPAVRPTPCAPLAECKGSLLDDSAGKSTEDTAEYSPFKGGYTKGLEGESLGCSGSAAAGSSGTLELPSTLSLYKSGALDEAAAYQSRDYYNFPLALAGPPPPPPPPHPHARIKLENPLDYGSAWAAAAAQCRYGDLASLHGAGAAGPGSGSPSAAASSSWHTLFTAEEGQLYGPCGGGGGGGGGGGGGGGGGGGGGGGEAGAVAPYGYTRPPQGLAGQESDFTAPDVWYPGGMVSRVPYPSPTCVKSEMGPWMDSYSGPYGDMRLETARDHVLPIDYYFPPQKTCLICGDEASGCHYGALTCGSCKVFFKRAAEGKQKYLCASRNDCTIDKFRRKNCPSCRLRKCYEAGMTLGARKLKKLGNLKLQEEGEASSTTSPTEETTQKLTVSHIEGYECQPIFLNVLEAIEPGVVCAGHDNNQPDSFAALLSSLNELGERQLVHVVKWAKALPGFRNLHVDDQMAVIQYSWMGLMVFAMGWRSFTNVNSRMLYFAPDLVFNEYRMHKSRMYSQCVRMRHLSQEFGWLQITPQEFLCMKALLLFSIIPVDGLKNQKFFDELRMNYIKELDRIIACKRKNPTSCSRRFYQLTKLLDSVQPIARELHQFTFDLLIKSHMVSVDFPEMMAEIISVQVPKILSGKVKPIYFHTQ
Summary of the method: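 Using qHTS, AR-UAS-bla GripTite HEK293 cells received compound, then R1881, and were cultured 16 h at 37C/5% CO2 before a 2 h room-temperature LiveBLAzer B/G FRET substrate step and fluorescence measurement.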

[7] = qHTS assay to identify small molecule antagonists of the androgen receptor (AR) signaling pathway using the MDA cell line - cell viability counter screen (AID 743041; further: nearly all actives have a fitted effect of over 45% in size; further: potency means the concentration at half of the fitted maximal effect)
Summary of the method: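 MDA-kb2 AR-luc human breast carcinoma cells (MMTV-luciferase, AR/GR responsive) were treated with compounds plus R1881 agonist for 16 h at 37 °C. Viability was read as CellTiter-Fluor fluorescence in the same wells as the reporter assay.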

[8] = biological target: Androgen receptor (Homo sapiens) (UniProt P10275); test: qHTS assay to identify small molecule antagonists of the androgen receptor (AR) signaling pathway using the MDA cell line (AID 743042; further: nearly all actives have a fitted effect of over 55% in size; further: potency means the concentration at half of the fitted maximal effect)
Summary of the method: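 MDA-kb2 cells (human breast carcinoma, stably carrying an MMTV-luciferase reporter responsive to AR and GR) were plated at 3,000 cells/well and preincubated 5 hr at 37C, then given compound plus R1881 agonist for 16 h. ONE-Glo luminescence was read.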

[9] = biological target: Androgen receptor (Homo sapiens) (UniProt P10275); test: qHTS assay to identify small molecule agonists of the androgen receptor (AR) signaling pathway using the MDA cell line (AID 743040; further: nearly all actives have a fitted effect of over 20% in size)
Summary of the method: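 MDA-kb2 breast carcinoma cells stably carrying an MMTV-driven luciferase reporter (AR- and GR-responsive) were seeded and held 5 h at 37C, 0% CO2, then exposed to compounds in DMSO for 16 h. Luminescence was read 30 min after ONE-Glo addition.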

[10] = biological target: Androgen receptor (Homo sapiens) (UniProt P10275); test: qHTS assay to identify small molecule agonists of the androgen receptor (AR) signaling pathway (AID 743036; active means well fitted activation curve with a large enough effect in the signal ratio in the repeat runs, with a control signal flat, not every such curve was filed as active; the % refers to the signal ratio)
Excerpt: U.S. Tox21 Program National Center for Advancing Translational Sciences [NCATS] NIH Chemical Genomics Center [NCGC] U.S. Environmental Protection Agency [EPA] National Institutes of Environmental Health Sciences [NIEHS] National Toxicology Program [NTP] U.S. Food and Drug Administration [FDA] Tox21 Assay Overview: Androgen receptor (AR), a nuclear hormone receptor, plays a critical role in AR-dependent prostate cancer and other androgen related diseases. Endocrine disrupting chemicals (EDCs) and their interactions with steroid hormone receptors like AR may cause disruption of normal endocrine function as well as interfere with metabolic homeostasis, reproduction, developmental and behavioral functions. To identify the compounds that activate AR signaling, GeneBLAzer AR-UAS-bla-GripTite cell line (Invitrogen, Carlsbad, CA, USA) containing a beta-lactamase reporter gene under the control of an Upstream Activator Sequence (UAS) stably integrated into HEK293 cells was used to screen the Tox21 10K compound library.
Tox21 Assay Protocol Summary: AR-bla cells were dispensed at 2,000 cells/6 uL/well of assay medium into black wall/clear-bottom 1536-well plates using a Multidrop Combi (ThermoFisher Scientific, Waltham, MA) dispenser. After the assay plates were incubated at 37C and 5% CO2 for 4 h, 23 nL of compounds dissolved in DMSO, positive controls or DMSO only was transferred to the assay plate by a Pintool station (Kalypsys, San Diego, CA). The plates were incubated at 37C and 5% CO2 for 16 h. Then 1 uL of LiveBLAzerTM B/G FRET substrate was added using a Bioraptr Flying Reagent Dispenser (FRD) workstation (Beckman Coulter, Indianapolis, IN, USA). The plates were incubated at room temperature for 2 h, and fluorescence intensity was measured by an Envision plate reader (PerkinElmer, Shelton, CT).

Measured: Potency

O=[Se](O)O
inactive: [1] | [5]
active: [2] 433 nM and 5.23 µM | [3] 545 nM and 4.16 µM | [4] 244 nM and 2.34 µM

CCC/C=C/C=O
not listed: [9] | [10]
inactive: all other assays above

O=C1CCc2ccccc2O1
inactive: [1] | [2] | [3] | [4] | [5] | [7]

CCCCCCCCCCCCCO
inactive: [1] | [2] | [3] | [4] | [5] | [7]

C[C@]12C=CC(=O)C=C1CC[C@H]1[C@@H]3C[C@@H](O)[C@](O)(C(=O)CO)[C@@]3(C)C[C@H](O)[C@@]12F
active: [2] 68.6 µM | [3] 8.63 µM | [4] 48.6 µM
inactive: [1] | [5] | [7]

CC(=O)O[C@]1(C(C)=O)CC[C@H]2[C@@H]3C=C(Cl)C4=CC(=O)CC[C@]4(C)[C@H]3CC[C@@]21C
active: [2] 10.6 µM and 27.3 µM | [3] 11.9 µM | [4] 18.8 µM
inactive: [1] | [5] | [7]

C/C=C/C(=O)N(CC)c1ccccc1C
inactive and 48.6 µM (active): [4]
active: [2] 54.5 µM | [3] 54.5 µM
inactive: [1] | [5] | [7]

Cc1ccc(/C(=C\CN2CCCC2)c2ccccn2)cc1
inactive: [1] | [5] | [7]
inactive and 57.3 µM (active): [3]
active: [2] 26.6 µM and 57.3 µM | [4] 23.7 µM and 64.3 µM

O=Cc1ccccc1C=O
active: [1] 23.9 µM and 4.36 µM | [2] 7.5 µM and 2.73 µM | [3] 8.41 µM and 2.17 µM | [4] 11.9 µM and 2.43 µM | [7] 24.3 µM | [8] 8.63 µM
inactive: [5] | [9]

Oc1c(Cl)ccc(Cl)c1Cl
inactive: [1] | [2] | [3] | [4] | [5] | [7]

COCCOCCOCCO
inactive: [1] | [2] | [3] | [4] | [5] | [7]

CN(C)/N=N/c1nc[nH]c1C(N)=O
active: [4] 62 µM
inactive: [1] | [2] | [3] | [5] | [7]

NCCOCCO
inactive: [1] | [2] | [3] | [4] | [5] | [7]

CCC(=O)O[C@H]1[C@H](O[C@@H]2[C@@H](C)[C@H](O[C@H]3C[C@@](C)(OC)[C@@H](O)[C@H](C)O3)[C@@H](C)C(=O)O[C@H](CC)[C@@](C)(O)[C@H](O)[C@@H](C)C(=O)[C@H](C)C[C@@]2(C)O)O[C@H](C)C[C@@H]1N(C)C
inactive and 36.1 µM (active): [4]
inactive: [1] | [5] | [7]
active: [2] 40.5 µM
inactive and 20.3 µM (active): [3]

CC1(C)C(C=C(Cl)Cl)C1C(=O)OCc1cccc(Oc2ccccc2)c1 (configuration not stated)
inactive: all assays above

CC(C)(Oc1ccc(Cl)cc1)C(=O)O
inactive: [1] | [2] | [3] | [4] | [5] | [7]

COc1cc([C@H]2Oc3cc([C@H]4Oc5cc(O)cc(O)c5C(=O)[C@@H]4O)ccc3O[C@@H]2CO)ccc1O
active: [4] 29.8 µM and 48.4 µM
inactive: [1] | [2] | [3] | [5] | [7]

NC[C@H](O)c1ccc(O)c(O)c1
inactive: [1] | [5] | [7]
active: [2] 23.7 µM and 21.7 µM | [3] 21.1 µM and 17.2 µM | [4] 24.3 µM

c1ccc2c(c1)[nH]c1ccccc12
inactive: all assays above

Cc1ccc(C)c(O)c1
inactive: [1] | [2] | [3] | [4] | [5] | [7]

ClC/C=C/CCl
inactive: [1] | [2] | [3] | [4] | [5] | [7]

Nc1ccc(O)c(N)c1
inactive: [1] | [5]
active: [2] 24.3 µM | [4] 27.3 µM
inactive and 27.3 µM (active): [3]

Cc1ccc([N+](=O)[O-])c(C)c1
inactive: [1] | [2] | [3] | [4] | [5] | [7]

CC1(C)NC(=O)N(c2ccc([N+](=O)[O-])c(C(F)(F)F)c2)C1=O
inactive: [1] | [5]
active: [2] 5.96 µM and 4.86 µM | [3] 10.6 µM and 3.86 µM | [4] 9.44 µM and 3.44 µM | [7] 61.1 µM

CC1(C)OC(=O)NC1=O
inactive: [1] | [2] | [3] | [4] | [5] | [7]

Nc1ccc(N)c(Cl)c1
61 µM (active) and inactive: [3]
inactive: [1] | [4]
68.5 µM (active) and inactive: [2]

C=C[C@H]1CN2CC[C@H]1C[C@H]2[C@H](O)c1ccnc2ccc(OC)cc12
active: [2] 13.3 µM and 8.41 µM and 54.5 µM | [3] 23.7 µM and 13.3 µM and 27.3 µM | [4] 26.6 µM and 13.3 µM and 27.3 µM
inactive: [1] | [5] | [7]

CC(C)(C)c1cccc(C(C)(C)C)c1O
inactive: [1] | [2] | [3] | [4] | [5] | [7]

CN(C)C
inactive: [1] | [2] | [3] | [4] | [5] | [7]

O=C1OC2(c3ccccc31)c1cc(I)c(O)c(I)c1Oc1c2cc(I)c(O)c1I
inactive and 9.33 µM (active): [2]
inactive: [1] | [5]
active: [3] 27.6 µM and 11.7 µM | [4] 17.4 µM and 10.5 µM

Cc1cccc(Nc2ccccc2C(=O)O)c1C
inactive and 61.1 µM (active): [4]
inactive: [1] | [2] | [3] | [5] | [7]

[Na+]
inactive: [1] | [2] | [3] | [4] | [5] | [7]

C[C@]12CC[C@@H]3c4ccc(O)cc4CC[C@H]3[C@@H]1CC[C@H]2O
active: [1] 17.4 µM | [2] 44 µM and 48.6 µM | [3] 24.8 µM and 48.6 µM | [4] 27.8 µM and 54.5 µM
inactive: [5] | [7]

COc1ccc2nc(N)sc2c1
inactive: all assays above

CCCCCCCCCCCCO
inactive: [1] | [2] | [3] | [4] | [5] | [7]

C=CCCCCCCCCCC
inactive: [1] | [2] | [3] | [4] | [5] | [7]

C=CC(C)(O)CCC=C(C)C (configuration not stated)
inactive: [1] | [2] | [3] | [4] | [5] | [7]

Cc1ccc(S(=O)(=O)NCl)cc1
inactive: [1] | [2] | [3] | [4] | [5] | [7]

OC[C@@H](O)[C@@H](O[C@@H]1O[C@H](CO)[C@H](O)[C@H](O)[C@H]1O)[C@H](O)[C@@H](O)CO
inactive: [1] | [2] | [3] | [4] | [5] | [7]

Brc1nc2ccccc2s1
inactive: [1] | [2] | [3] | [4] | [5] | [7]

CCCN1C=CN(C)C1
inactive: [1] | [2] | [3] | [4] | [7]

[O-]/[N+](=N\O)c1ccccc1
inactive: [1] | [2] | [3] | [4] | [5] | [7]

C[N+](C)(C)CCO
inactive: [1] | [2] | [3] | [4] | [5] | [7]

CC1(C)O[C@@H]2C[C@H]3[C@@H]4C[C@H](F)C5=CC(=O)C=C[C@]5(C)[C@@]4(F)[C@@H](O)C[C@]3(C)[C@]2(C(=O)CO)O1
inactive: [1] | [2] | [3] | [4] | [7]

C=CC(=O)OCCCC
inactive: [1] | [2] | [3] | [4] | [5] | [7]

c1ccc2cc3ccccc3cc2c1
inactive: [1] | [2] | [3] | [4] | [5] | [7]

CCCCCCCCCCC(CO)CCCCCCCC (configuration not stated)
inactive: [1] | [2] | [3] | [4] | [5] | [7]

NCCS(=O)(=O)O
inactive: [1] | [2] | [3] | [4] | [5] | [7]
